Bioassay records: PubChem, National Center for Advancing Translational Sciences (NCATS)
Pf Dd2 inh = blocks in vitro growth of P. falciparum Dd2; P. falciparum Dd2 growth, SYBR Green, 72 h; Potency, µM (doses to about 28.9 µM), actives largely listed as inhibitors; actives 4.3% (n = 120,000); AID 1347417; active means well fitted inhibition curve with a large enough effect; further: nearly all actives have a fitted effect of over 65% in size
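Readout: SYBR Green fluorescence, 485 nm excitation, 535 nm emission, after ~16 h lysis at 37C. Before that, Dd2-infected red cells (2.5% hematocrit) grew 72 h with compound, 29 uM top final concentration.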
A number is an active result; [ ] = another dose, or the depositor's remark. This is one part of a sample in which hits are shown more often than they occur.

CCCOc1ccc(C(=O)NCC(c2ccc(OC)cc2)N2CCCCC2)cc1 (stereo unspecified) was read as Pf Dd2 inh inactive.
C#CCNC(=O)[C@H]1O[C@H](CCN(C)CC#C)CC[C@@H]1O was read as Pf Dd2 inh inactive.
For Cc1ccc(C)c(NC(=O)C(C)n2c(=O)cc(C(F)(F)F)c3c(C)nn(C)c32)c1 (stereo unspecified) the results were Pf Dd2 inh inactive.
For COc1ccc(CCNC(=O)Cc2ccc(NC(=O)N3CCSc4ncccc43)cc2)cc1OC the results were Pf Dd2 inh inactive.
`CCOc1ccc(CNC(=O)c2ccc3c(c2)c(C)c(C)n3C)cc1` gave Pf Dd2 inh inactive.
CCNc1nccc(N2CCC(CC(=O)N(CC)CC)CC2)n1 was read as Pf Dd2 inh inactive.
For COC(=O)c1cc(NC(=O)c2cc3c(-c4ccccc4F)nn(C)c3s2)cc(C(=O)OC)c1 the results were Pf Dd2 inh inactive.
`O=C(Cn1ncc2c3ccccc3n(Cc3ccc(Cl)cc3)c2c1=O)NCc1ccccn1` gave Pf Dd2 inh inactive.
For O=C(c1ccc(Cl)cc1)N1CC2(CCN(Cc3cccnc3)C2)Cc2ccccc21 (stereo unspecified) the results were Pf Dd2 inh 8.91µM.
Screening Cc1ccc(CNC(=O)[C@@]23CCCC[C@H]2N(C)C(=O)CC3)o1 returned Pf Dd2 inh inactive.
Screening CCC(=O)Nc1ccccc1-c1nc2ccccc2n(C(C)C(=O)Nc2ccc(OC)cc2)c1=O (stereo unspecified) returned Pf Dd2 inh 10µM.
`COc1ccc(Cn2c(=O)n(Cc3ccco3)c(=O)c3oc4ccccc4c32)cc1` gave Pf Dd2 inh inactive.
`COc1cccc(N2C(=O)NC(=NC3CCCCC3)C23CCN([S+](=O)([O-])c2ccccc2)CC3)c1` gave Pf Dd2 inh inactive.
For CNC(=O)c1ccc2c(c1)N=C(C)c1cc(C)ccc1S2 the results were Pf Dd2 inh inactive.
Cc1cccc(-c2cccc(CCOc3cnc4c(ccn4CC(=O)O)c3)c2)c1 was read as Pf Dd2 inh inactive.
Screening O=C(c1ccccc1)N1CCCN(c2cc(-c3ccc(Cl)cc3)[nH]n2)CC1 returned Pf Dd2 inh inactive.
O=C1CC(c2ccccc2)N(Cc2cn[nH]c2-c2cccs2)CCCCCN1 (stereo unspecified) was read as Pf Dd2 inh inactive.
For Cc1ccccc1OCC(=O)N1C[C@@H](CN2CCCCC2)[C@@H](CO)C1 the results were Pf Dd2 inh inactive.
`COc1cccc(CN2CCOc3ccc(C(=O)NCc4ccc(C)cc4)cc3C2)c1` gave Pf Dd2 inh inactive.
Cn1cnc(S(=O)(=O)N2CCC(c3noc(-c4cccnc4)n3)C2)c1 (stereo unspecified) was read as Pf Dd2 inh inactive[5.79 µM].
For Cc1cnc(CC2CCN(S(=O)(=O)c3ccccc3)CC2)n1Cc1ccccc1 the results were Pf Dd2 inh 0.56µM.
Cc1cc(CN2CCc3nn(C)c(=O)n3CC2)n(C)n1 was read as Pf Dd2 inh inactive.
CN(C)CCOCC1(C)COc2ccc(C(=O)NCc3ccc(F)cc3)cc2N1 (stereo unspecified) was read as Pf Dd2 inh inactive.
Screening O=C(Nc1ccccc1F)N1CCOC(c2ccc(Cl)cc2)C1 (stereo unspecified) returned Pf Dd2 inh inactive.
N#Cc1cccc(CN2CC[C@H]3C(=O)NCCCCCCN(Cc4ccncc4)[C@@H]3C2)c1 was read as Pf Dd2 inh 12.6µM.
For COc1ccccc1NC(=O)CSc1nnc(-c2cccc(Cl)c2)o1 the results were Pf Dd2 inh inactive.
For COc1ccc(CCNC(=O)c2ccc3c(c2)N=C(C)c2cc(C)ccc2S3)cc1OC the results were Pf Dd2 inh 11µM.
For CCOc1ccc(-n2c(-c3ccccc3)c(C)n3c4c(=O)n(C)c(=O)n(C)c4nc23)cc1 the results were Pf Dd2 inh inactive.
Screening CCOC(=O)c1sc(NC(=O)C(C)Sc2nc(-c3ccccc3)cc(C(F)(F)F)n2)c(C(=O)OC)c1C (stereo unspecified) returned Pf Dd2 inh 0.71µM.
For O=C(O)CCc1cc2n(n1)CCCN(Cc1cn[nH]c1C(=O)O)C2 the results were Pf Dd2 inh inactive.
For Cc1ccc(-c2cc3c(n2-c2ccc(C)cc2)CC(C)(C)CC3=O)cc1 the results were Pf Dd2 inh inactive[5.79 µM].
CCCN(CC1CCOC1)C(=O)NC1CCCCC1 (stereo unspecified) was read as Pf Dd2 inh inactive[5.79 µM].
For O=C(Cc1cccc(Cl)c1)NCc1nnc2ccc(-c3ccc(F)cc3)nn12 the results were Pf Dd2 inh inactive.
COc1cc(OC)cc(C(=O)NCC2CCCN(C(=O)C3=C(C)OCCO3)C2)c1 (stereo unspecified) was read as Pf Dd2 inh inactive.
`Cc1ccc(C(=O)Nc2ccc(F)cc2)cc1S(=O)(=O)N1CCCCCC1` gave Pf Dd2 inh inactive.
`CN(Cc1ccccc1)[C@@H]1[C@H](O)[C@H](CO)O[C@@H]1CNS(=O)(=O)c1cccs1` gave Pf Dd2 inh inactive.
`Cc1ccc(C)c(Cn2c3ccccc3c3cnn(CC(=O)N4CCCCC4)c(=O)c32)c1` gave Pf Dd2 inh inactive.
Cc1nn(C)c(C)c1CNC(=O)Cn1nc2c(cc1=O)CCCCC2 was read as Pf Dd2 inh inactive.
Cc1cc(C)cc(-n2c(-c3ccccc3)c(C)n3c4c(=O)n(C)c(=O)n(C)c4nc23)c1 was read as Pf Dd2 inh inactive.
`Cc1ccc(-c2nc(CNC(=O)[C@@H]3CCC[C@H](N)C3)[nH]c2-c2ccccn2)cc1` gave Pf Dd2 inh 10µM.
Cc1cn2nc(C(=O)N3CCN(c4ccccc4)CC3)cc2c(N(C)Cc2ccccc2)n1 was read as Pf Dd2 inh inactive.
Screening COc1cccc(CNCCSc2nnnn2C)c1OCc1ccc(F)cc1 returned Pf Dd2 inh inactive.
Screening COc1ccc(NC(=O)c2cc3c(N4CCSCC4)nc(C)cn3n2)cc1F returned Pf Dd2 inh inactive.
`CC(=O)c1cccc(NC(=O)CN2C(=O)CN(C)C(=O)c3ccccc32)c1` gave Pf Dd2 inh inactive.
O=C(CCc1ccccc1)C(=O)N1CCc2[nH]nc(-c3ccccc3F)c2C1 was read as Pf Dd2 inh inactive.
`OC1CCOC2(CCN(Cc3ccccc3OC(F)(F)F)CC2)C1` (stereo unspecified) gave Pf Dd2 inh 5.62µM.
COc1cccc(C2C(C(=O)Nc3ccc(Cl)cc3)=C(C)Nc3nc4ccccc4n32)c1OC (stereo unspecified) was read as Pf Dd2 inh inactive.
Screening COC(=O)c1ccc(Cl)cc1NC(=O)N1CCC(CN2CCC(C)CC2)CC1 returned Pf Dd2 inh 10µM.
For CC1(c2ccccc2)N(Cc2ccccc2C#N)C(=O)OC12CCN(c1ccncc1)CC2 (stereo unspecified) the results were Pf Dd2 inh 11.2µM.
For CCOc1ccc(NC(=O)C2CCN(S(=O)(=O)c3c(C)noc3/C=C/c3c(C)cc(C)cc3C)CC2)cc1 the results were Pf Dd2 inh inactive.
O=C(NC[C@H]1CCc2ccccc2O1)C1CCN(C(=O)C2CC2)CC1 was read as Pf Dd2 inh inactive.
CC(=O)Nc1ccc(C(=O)N2C3CCC2CN(Cc2cccnc2)C3)cc1 was read as Pf Dd2 inh inactive.
CCOC(=O)c1c(NC(=O)CSc2cn(CCNC(=O)c3ccc(OCC)cc3)c3ccccc23)sc2c1CCCC2 was read as Pf Dd2 inh inactive.
Screening COc1cncc([C@@H](NC(=O)c2ccc3c(c2)OCO3)C2CC(O)C2)c1 (stereo partly specified) returned Pf Dd2 inh inactive.
CCc1cnc(C)nc1N1CCN(Cc2ccccc2F)C(CCO)C1 (stereo unspecified) was read as Pf Dd2 inh inactive.
